A selection: hits, their analogues and other compounds. The true share with any hit is near 2.5%.
Cruzain noTriton = cruzain (T. cruzi) inhibition without detergent | purified cruzain, Z-FR-AMC fluorescence, no detergent | P25779 | Potency, µM, for inactives: max response, negative = inhibition, usual class: inhibitors | 200,000 tested, 2.3% active | AID 1476;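 note: plate controls were enzyme without inhibitor for no effect and buffer without enzyme for full effect; nearly all actives have a fitted effect of over 40% in size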
Target sequence (P25779 123-467 limits assumed): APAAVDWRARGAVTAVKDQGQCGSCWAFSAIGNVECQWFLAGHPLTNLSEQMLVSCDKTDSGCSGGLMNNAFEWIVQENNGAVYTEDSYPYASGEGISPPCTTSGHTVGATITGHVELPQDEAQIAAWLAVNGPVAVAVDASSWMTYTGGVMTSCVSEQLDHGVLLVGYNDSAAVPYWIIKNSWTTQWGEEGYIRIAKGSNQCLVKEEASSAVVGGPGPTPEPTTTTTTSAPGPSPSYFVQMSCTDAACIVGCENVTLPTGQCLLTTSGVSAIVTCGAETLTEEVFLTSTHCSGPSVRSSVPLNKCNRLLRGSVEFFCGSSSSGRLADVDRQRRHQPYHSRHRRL
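Purified cruzain at 1.5 nM, pre-incubated 15 min with compound at room temperature in 100 mM sodium acetate pH 5.5, 5 mM DTT, 0.00005% Triton X-100. Reaction started with 2 uM Z-FR-AMC; AMC fluorescence increase over 60 s gives rate.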
Cruzain inh Det = blocks cruzain activity in presence of Triton detergent. P25779. purified cruzain, Z-FR-AMC fluorescence, 0.01% Triton. Potency, µM, for inactives: max response, negative = inhibition, actives largely listed as inhibitors. 200,000 tested, 0.43% active. AID 1478;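 note: plate controls were neutral wells for no effect and buffer without enzyme for full effect; nearly all actives have a fitted effect of over 40% in size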
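Read-out: AMC fluorescence (360 nm excitation, 450 nm emission), four reads over 2 min, first-to-third difference used. Conditions: cruzain 1.5 nM, Z-FR-AMC 2 uM, pH 5.5 acetate, 5 mM DTT, 0.01% Triton X-100.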
The depositor's hits bear a star. Calls come from the whole dose curve; as a rule, active = well fitted curve in the direction sought with a large enough effect; inconclusive = small, poorly fitted or top-dose-only effect, or another doubt; inactive = no such curve, though single readings can be large; an effect the other way counts as inactive or inconclusive. Potency is the fitted concentration of half-maximal effect.

CC(/C=C/c1ccc(N(C)C)cc1)=N/N=C1/NC(=O)CC(C(=O)Nc2ccc(Cl)cc2)S1 (configuration not stated) was read as Cruzain noTriton inconclusive and Cruzain inh Det -15.8%.
`COc1ccc2c(c1)C1=NN(/C(C)=C\C(C)=O)C(c3ccccc3)C1CC2` (configuration not stated) gave Cruzain noTriton 25.1µM* and Cruzain inh Det -6.8%.
COc1cccc(CNC(=O)c2ccc(NC(=O)N3CCCCc4ccccc43)cc2)c1 was read as Cruzain noTriton -5.1% and Cruzain inh Det -0.2%.
Cc1oc(-c2ccc(C(=O)NCc3ccc(Cl)cc3)cc2)nc1CS(=O)(=O)c1ccccc1 was read as Cruzain noTriton 25.1µM* and Cruzain inh Det -4.4%.
For O=C(Nc1nc(-c2cccs2)c(-c2cccs2)s1)C1(c2ccccc2)CC1 the results were Cruzain noTriton 10µM* and Cruzain inh Det -1.3%.
Cc1ccc2sc(N(Cc3cccnc3)C(=O)CCOc3ccccc3)nc2c1C was read as Cruzain noTriton -22.7% and Cruzain inh Det -1.9%.
Screening Cc1ccc(C)c(NC(=S)NC(NC(=O)Cc2ccccc2)C(Cl)(Cl)Cl)c1 (configuration not stated) returned Cruzain noTriton 25.1µM* and Cruzain inh Det 4.2%.
For Cc1cccc(OCCOCCn2c(-c3ccc(Cl)cc3)nc3ccccc3c2=O)c1C the results were Cruzain noTriton 5.6% and Cruzain inh Det -4.5%.
For Cc1c(-c2nsc(NC(=O)c3ccccc3)n2)nnn1-c1ccc(C(F)(F)F)c(Cl)c1 the results were Cruzain noTriton 20µM* and Cruzain inh Det -0.6%.
Screening COc1ccc(OCC(O)CN2CCC(CN3C(=O)c4cccc5cccc(c45)C3=O)CC2)cc1 (configuration not stated) returned Cruzain noTriton 8.0% and Cruzain inh Det -1.0%.
For C/C(CC/C(C)=N/O)=N/O the results were Cruzain noTriton -1.9% and Cruzain inh Det 5.7%.
CCSc1nnc(NC(=O)c2cc3c(s2)CCCC3)s1 was read as Cruzain noTriton 7.94µM* and Cruzain inh Det 9.2%.
For CC(C)CN1CCc2nc(N3CCN(C)CC3)ncc2C1 the results were Cruzain noTriton -3.3% and Cruzain inh Det -0.5%.
CCS(=O)(=O)NCc1ccc2[nH]c3c(c2c1)CCCC3 was read as Cruzain noTriton -22.0% and Cruzain inh Det -6.4%.
For CC1(C)N=C(N)N=C(N)N1c1cccc(CSc2ccccc2)c1 the results were Cruzain noTriton -6.8% and Cruzain inh Det -2.2%.
Screening COc1ccc(C(=O)NCc2ccc3c(c2)CCN3C(=O)c2cccc(C)c2)cc1OC returned Cruzain noTriton 1.7% and Cruzain inh Det 3.8%.
`CC(C)(C)NC(=O)COC(=O)CNC(=O)c1cc(Cl)cc([N+](=O)[O-])c1` gave Cruzain noTriton 20µM* and Cruzain inh Det 25.1µM*.
Clc1nc(-c2cccnc2)nc2scc(-c3ccccc3)c12 was read as Cruzain noTriton -16.0% and Cruzain inh Det -3.8%.
COc1cc([C@@H]2Oc3cc([C@H]4Oc5cc(O)cc(O)c5C(=O)[C@H]4O)ccc3O[C@H]2CO)ccc1O was read as Cruzain noTriton 0.2% and Cruzain inh Det -18.1%.
COc1cc(N=c2ssnc2Cl)c(OC)cc1Cl was read as Cruzain noTriton 25.1µM* and Cruzain inh Det -11.2%.
Screening COc1ccc(/C=N/n2cc(-c3ccccc3)nc2N)cc1 returned Cruzain noTriton inconclusive and Cruzain inh Det -5.0%.
Screening CC1C(=O)N2CCCc3cc(S(=O)(=O)Nc4ccc(Br)cc4F)cc1c32 (configuration not stated) returned Cruzain noTriton 23.8% and Cruzain inh Det 0.0%.
Screening CC(NC(=O)c1cccc(NC(=O)c2nsc3ccccc23)c1)c1ccccc1 (configuration not stated) returned Cruzain noTriton -26.8% and Cruzain inh Det -2.6%.
Screening CC1CCN(S(=O)(=O)c2ccc(NC(=O)Cn3nnc(-c4ccccc4)n3)cc2)CC1 returned Cruzain noTriton inconclusive and Cruzain inh Det 1.3%.
`O=C1/C(=C/c2cccs2)SC(=S)N1c1ccccc1` gave Cruzain noTriton inconclusive and Cruzain inh Det -1.4%.
`COc1cc2c(cc1OC)n(CC(=O)c1cc(C)ccc1C)c(=O)n1nc(CCn3nc(C)cc3C)nc21` gave Cruzain noTriton -0.8% and Cruzain inh Det 1.3%.
For CCn1ccc2cc(S(=O)(=O)N3CCC(C(=O)NCCOC)CC3)ccc21 the results were Cruzain noTriton -10.3% and Cruzain inh Det -1.1%.
Screening COc1ccc(CCNC(=O)CCCCn2c(=O)c3ccccc3n(Cc3cc(C)ccc3C)c2=O)cc1OC returned Cruzain noTriton -11.4% and Cruzain inh Det -2.6%.
Screening O=C(Nc1ccc2c(c1)CCC2)c1cccc(S(=O)(=O)N2CCN(c3ccccc3)CC2)c1 returned Cruzain noTriton 25.1µM* and Cruzain inh Det 0.5%.
For COC(=O)c1c(-c2ccc(C)cc2)csc1NC(=S)NC(=O)c1cc(OC)cc(OC)c1 the results were Cruzain noTriton 3.98µM* and Cruzain inh Det -4.2%.
Screening COc1ccc(C(=O)N/N=C/c2ccc(OC)c(CN3CCN(c4ccc(F)cc4)CC3)c2)cc1 returned Cruzain noTriton 6.2% and Cruzain inh Det -9.8%.
For NCC(=O)N[C@H](CO)C(=O)O the results were Cruzain noTriton 11.6% and Cruzain inh Det -0.8%.
Screening CSc1nsc(/C=C/Nc2cccc(Cl)c2)c1C#N returned Cruzain noTriton 20µM* and Cruzain inh Det -6.3%.
CCOc1cccc(C(=O)N(Cc2ccc(C)o2)C2CCS(=O)(=O)C2)c1 (configuration not stated) was read as Cruzain noTriton -14.1% and Cruzain inh Det -2.1%.
For CCc1cc2cc3c(cc2nc1SCC(=O)Nc1cc(C)on1)OCO3 the results were Cruzain noTriton 25.1µM* and Cruzain inh Det -2.4%.
Screening COc1cccc(/C=C/c2nc(C#N)c(N3CCCCCC3)o2)c1 returned Cruzain noTriton 29.3% and Cruzain inh Det -8.4%.
COc1ccc2nc(NC(=O)C3CCCN(S(=O)(=O)c4cccs4)C3)sc2c1 (configuration not stated) was read as Cruzain noTriton 25.1µM* and Cruzain inh Det -2.0%.
For COC(=O)c1cccc(C23CC4(C2)[C@H](CN(Cc2ccc(-c5ccccc5)cc2)[C@@H]4c2ccccc2)C3c2ccccc2)c1 (some centres not stated) the results were Cruzain noTriton 12.6µM* and Cruzain inh Det 2.8%.
`Cc1nn(C)c(C)c1/C=C1/SC(=S)NC1=O` gave Cruzain noTriton 2.9% and Cruzain inh Det 2.2%.
Screening COc1cc(NCc2ccc3nc(N)nc(N)c3c2C)cc(OC)c1OC returned Cruzain noTriton -16.8% and Cruzain inh Det -3.1%.
For Cc1cc(C(=O)CSc2nnc(-c3ccc(F)cc3)o2)c(C)n1CC1CCCO1 (configuration not stated) the results were Cruzain noTriton 14.8% and Cruzain inh Det 3.9%.
COCCOc1cc(NC(=O)c2sccc2Oc2ccc([N+](=O)[O-])cc2F)c(Cl)cc1Cl was read as Cruzain noTriton 15.8µM* and Cruzain inh Det 1.0%.
For O=C(CNC(=O)c1ccc(Cl)cc1Cl)OCC(=O)c1ccc2c(c1)OCCO2 the results were Cruzain noTriton 3.16µM* and Cruzain inh Det 3.16µM*.
Screening Cc1ccc2nc(-c3cc(N)cc(N)c3)oc2c1 returned Cruzain noTriton inconclusive and Cruzain inh Det -1.5%.
For Cc1ccc2oc(C(=O)Nc3c(C(=O)Nc4ccccc4)oc4ccccc34)cc(=O)c2c1 the results were Cruzain noTriton -9.8% and Cruzain inh Det -0.2%.
CCCn1c(CCC(=O)Nc2cc(Cl)c(OC)cc2OC)nc2cccnc21 was read as Cruzain noTriton 6.8% and Cruzain inh Det -3.0%.
Cc1ccc(N2C(=O)CSC23C(=O)N(Cc2ccccc2F)c2ccccc23)cc1F (configuration not stated) was read as Cruzain noTriton -5.8% and Cruzain inh Det -8.9%.

Screens (PubChem)
